# Over roughly 33,000 sequences, “E-score (-0.5 to 0.5)” has its median near -0.041; the highest 2% begin near 0.37. Only a selection was taken, and the highest values are over-represented in it overall.
# Target: T1, Ecm22 (UniProt Q05958)
# T1 sequence: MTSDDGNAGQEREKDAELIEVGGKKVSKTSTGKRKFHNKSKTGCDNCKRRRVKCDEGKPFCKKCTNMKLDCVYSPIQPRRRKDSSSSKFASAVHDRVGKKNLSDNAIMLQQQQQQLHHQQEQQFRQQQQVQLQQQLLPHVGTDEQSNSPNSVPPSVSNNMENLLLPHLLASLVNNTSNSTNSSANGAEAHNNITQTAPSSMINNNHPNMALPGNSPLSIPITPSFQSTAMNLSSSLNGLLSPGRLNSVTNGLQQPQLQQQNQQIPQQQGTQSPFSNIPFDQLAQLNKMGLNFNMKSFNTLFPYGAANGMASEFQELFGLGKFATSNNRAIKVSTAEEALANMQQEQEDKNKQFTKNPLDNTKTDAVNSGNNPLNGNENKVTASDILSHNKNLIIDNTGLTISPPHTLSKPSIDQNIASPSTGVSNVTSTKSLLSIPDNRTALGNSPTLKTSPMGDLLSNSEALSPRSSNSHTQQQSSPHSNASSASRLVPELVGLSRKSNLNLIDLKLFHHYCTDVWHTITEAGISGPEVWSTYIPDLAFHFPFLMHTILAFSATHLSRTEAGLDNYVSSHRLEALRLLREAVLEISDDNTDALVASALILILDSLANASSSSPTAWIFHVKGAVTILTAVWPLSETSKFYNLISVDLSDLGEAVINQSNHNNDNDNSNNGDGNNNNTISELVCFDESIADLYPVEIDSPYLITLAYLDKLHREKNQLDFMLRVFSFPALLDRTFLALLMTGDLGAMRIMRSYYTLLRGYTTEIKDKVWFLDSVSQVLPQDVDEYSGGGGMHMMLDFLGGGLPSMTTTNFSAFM
# Assay: PBM E-score (8-mer binding enrichment) (E-score (-0.5 to 0.5)); higher = stronger / more preferred TF binding
# Details: protein concentration: 200 nM; construct: GST-full length
# Protocol: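 Universal 'all 10-mer' protein binding microarrays (Agilent AMADID 015681) probed with GST-tagged S. cerevisiae TFs (full-length or DBD) made by in vitro transcription/translation (PURExpress), about 100-200 nM. Bound TF was detected with fluorescent anti-GST. Each ungapped 8-mer (which stands for itself and its reverse complement) is scored by the PBM enrichment score (E-score), a modified Wilcoxon-Mann-Whitney statistic from -0.5 to +0.5, computed with the Universal PBM Analysis Suite. Scale: above 0.35 generally sequence-specific binding.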
row,Sequence,PBM E-score
1,TAGTACCA,-0.124
2,CCCGCTGA,-0.32
3,ACCAATGA,-0.061
4,CTATACTC,0.0609
5,ATACGTAA,0.278
6,AACGACTT,0.336
7,CACGATGG,0.0647
8,AGTTTGCC,-0.117
9,ATCCTTTA,-0.159
10,TAAGGATA,0.00857
11,TAATCCTA,0.00777
12,CGATGGAA,0.0222
13,AGTGTCCG,0.0467
14,AACACAAT,-0.00044
15,ACGAGCCA,0.404
16,ACGAGACG,0.394
17,CGCTAACA,0.0557
18,ATCGTTTA,0.483
19,GAAGTCCC,-0.172
20,CTTTACGA,0.464
21,AAGCCGTC,-0.0956
22,CGGGAACA,0.165
23,CGCCACTC,-0.016
24,GAACGGGA,0.327
25,ACGTAAGA,0.105

row,Sequence,PBM E-score
1,CGCAACGC,0.0974
2,AGGGAACG,0.465
3,CAAATGCC,-0.27
4,GACGAGCA,0.0907
5,AAGAACGA,0.453
6,ATTTTCCA,-0.0726
7,AAACGGTC,0.293
8,TCCTTAAA,-0.1
9,ATCGTTGC,0.347
10,ACACGAGT,0.24
11,GTTCACCA,0.0888
12,AAAGAGTT,-0.264
13,ACGTATCA,0.281
14,CTCGCAGA,0.0487
15,AATACTAG,0.0461
16,CGTAAACA,0.385
17,AGACGGCC,-0.223
18,CACCCCAG,-0.0849
19,CGAACGAC,0.389
20,CCTACCTC,-0.0998
21,AGCGGGTG,-0.186
22,ATGCCATA,0.0201
23,ATATACCA,0.0649
24,CGCGTAGA,0.107
25,GCACGAAC,0.222

row,Sequence,PBM E-score
1,GAGAACGA,0.422
2,GGACGTAC,0.126
3,GTCATAGA,-0.115
4,CTCGTAGC,0.449
5,AAGCTTCA,-0.0703
6,TGACGAAA,0.061
7,CGAGTCAC,0.106
8,AATCTTTA,-0.0885
9,AGAGACGC,0.0019
10,CGAAATCG,0.111
11,CCTAGCAG,-0.263
12,ATGAGAAT,-0.0978
13,CACGAATA,0.117
14,GATACGAA,0.445
15,CAGTACAA,-0.0343
16,ACACGAAG,0.249
17,ATACGAAA,0.463
18,AGCCTCTC,-0.117
19,TAATCATA,-0.0103
20,CTAGAAGA,-0.0952
21,AAAGATTG,-0.286
22,CATAACAC,0.0539
23,AAGGTGTA,-0.0872
24,CCTTACGA,0.383
25,AGGAGGCG,-0.229

row,Sequence,PBM E-score
1,AGCCCAGG,-0.341
2,CGCAAGCC,0.0725
3,AGACGGTG,-0.132
4,GCCTGGCA,-0.318
5,AGACCACG,-0.221
6,GTCGCATA,0.369
7,GACTCGCA,0.151
8,CGAAGGAG,0.129
9,GGCAGGGA,-0.148
10,GCGAACAC,0.0536
11,GTGGCAAA,-0.187
12,GTACGGAA,0.4
13,CTGCACTC,-0.104
14,AGTACGAG,0.456
15,CCCGCAAA,0.148
16,CCGTATAA,0.473
17,AATCGTAC,0.458
18,ACACGAGC,0.275
19,CAATACGG,0.0307
20,ATATAAAC,0.212
21,CCTTTAAG,-0.259
22,GATATAAC,0.156
23,GAGGCGTA,0.155
24,AAATGCGC,-0.0587
25,GAGTACGC,-0.0338

row,Sequence,PBM E-score
1,ACTCGTAA,0.437
2,AGTACAAC,0.0262
3,CGACTGAA,0.163
4,AAGCGAAC,0.268
5,CACGAAAA,0.153
6,AAAACGAA,0.277
7,ATCTTTTC,-0.0858
8,GACGAGCC,0.0624
9,ACGACGCC,0.33
10,GCCGAGAC,-0.0241
11,ATAGGAGC,-0.162
12,AACGAGAT,0.438
13,CCGCCTAG,-0.193
14,CGTACCGA,0.447
15,CGGATACC,0.0623
16,AGGAACCG,0.0955
17,ACGAGGTG,0.397
18,GAATACGC,0.152
19,ATCGCCGA,0.00202
20,TCACGTAA,0.00322
21,GGTATGGA,-0.15
22,ATGAAGGC,-0.102
23,CACGTATC,0.132
24,ATTTATAC,0.401
25,AGTGACAT,-0.283

row,Sequence,PBM E-score
1,AGCCTGGC,-0.142
2,AGTCGTAA,0.395
3,GGGTACGA,0.491
4,CCGAGCGG,0.202
5,CAGGAACA,-0.0447
6,AGAAGCCA,-0.0549
7,CTGGGAAC,0.132
8,CCGATACG,0.326
9,AGTCGTTG,0.184
10,CGCTACAA,0.0321
11,CGAAACGA,0.424
12,CTGTACGA,0.48
13,GGAGCACA,-0.107
14,AGTCGTCC,-0.0209
15,CCGGAATC,-0.169
16,AAACGAGC,0.482
17,AGTATATG,-0.0215
18,AAGCGGCT,-0.0695
19,ACGACAAG,0.334
20,AACGAGAG,0.433
21,CAAAAGTA,-0.0653
22,ACGAGGAA,0.375
23,AGTGGAGA,-0.128
24,ATCTTTTA,0.0457
25,ACTCGTAT,0.479

row,Sequence,PBM E-score
1,CTCGCTCA,0.358
2,AGTCGTGA,0.0257
3,CACCAGCA,-0.028
4,CTCGTACA,0.489
5,ACGAGAGT,0.328
6,ACACGGGC,-0.0743
7,CCTCGCTA,0.215
8,ATTCTTAC,-0.026
9,CGAATACG,0.362
10,AGACAGAA,-0.0147
11,TGCGACCA,0.215
12,CCCATTAC,-0.101
13,CGTACACC,0.37
14,CCTATACA,-0.00901
15,AATTACGA,0.361
16,GGGTCGTA,0.439
17,ACTGGGGC,-0.276
18,AAGTATAT,0.0727
19,AGCGCTGC,-0.158
20,GAATACGA,0.432
21,TGCAAGAA,-0.0877
22,ACCATTTG,-0.0622
